The text below walks through data of PubChem BioAssay.

Several values for one entry are separate records, joined by “and”; a condition that tells them apart may be missing. Equal values may be shown once. A number with no mark means an inactive call. Activity calls are given as the source filed them.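 How the source made its calls: active means thallium flux through the channel raised or lowered by more than 3 SD from vehicle-only wells, actives on both sides; inactive means the rest.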

The first assay deals with R275C. The experiment in a line: BK channel mutant inhibitors and activators – cell-based, U2OS BacMam, thallium flux, beta subunits, selectivity assay, profiling panel (AID 1259406).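 Further: initial slope of Thallos dye fluorescence rise after thallium is added; log ratio against the mean of 0.3% DMSO vehicle wells on the same plate.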 Conditions: U2OS BacMam BK variants, at 30 µM.
For `OCCN1CCN(CCCN2c3ccccc3Sc3ccc(C(F)(F)F)cc32)CC1`, the log fold change Tl+ flux was -0.11.

In the case of `NS(=O)(=O)c1cc2c(cc1Cl)NC=NS2(=O)=O`, the log fold change Tl+ flux was 0.0234.

For the molecule `O=C1C(CCS(=O)c2ccccc2)C(=O)N(c2ccccc2)N1c1ccccc1` (stereo not drawn), the log fold change Tl+ flux was -0.0788.

As to `Cc1ccc(-c2cc(C(F)(F)F)nn2-c2ccc(S(N)(=O)=O)cc2)cc1`, the log fold change Tl+ flux was -0.00943.

As for `CN[C@H]1CC[C@@H](c2ccc(Cl)c(Cl)c2)c2ccccc21`, the log fold change Tl+ flux is -0.288 (active) and -0.259 (active).

As for `Cc1ccccc1C(OCCN(C)C)c1ccccc1` (stereo not drawn), the log fold change Tl+ flux was 0.02 and -0.0278.

Regarding `CCc1nc(N)nc(N)c1-c1ccc(Cl)cc1`, the log fold change Tl+ flux is -0.00785.

Regarding `COc1cc2nc(N(C)CCCNC(=O)C3CCCO3)nc(N)c2cc1OC` (stereo not drawn), the log fold change Tl+ flux was -0.0434.

As to `CN(C)CCOC(c1ccc(Cl)cc1)c1ccccn1` (stereo not drawn), the log fold change Tl+ flux is 0.0106.

`N[C@@H](C(=O)N[C@@H]1C(=O)N2C(C(=O)O)=C(Cl)CS[C@H]12)c1ccccc1`: the log fold change Tl+ flux was 0.0278.

`Nc1ncn([C@@H]2O[C@H](CO)[C@@H](O)[C@H]2O)c(=O)n1`: the log fold change Tl+ flux is 0.0227.

As to `NCc1ccc(S(N)(=O)=O)cc1`, the log fold change Tl+ flux is 0.00729.

For `Cc1ncc([N+](=O)[O-])n1CC(C)O` (stereo not drawn), the log fold change Tl+ flux was -0.115 (active).

For `Cc1ccc(C)c(OCCCC(C)(C)C(=O)O)c1`, the log fold change Tl+ flux was 0.0109.

Take `CN1CCCC(n2nc(Cc3ccc(Cl)cc3)c3ccccc3c2=O)CC1` (stereo not drawn): the log fold change Tl+ flux was -0.0931.

On to `NS(=O)(=O)c1cc2c(cc1C(F)(F)F)NC(Cc1ccccc1)NS2(=O)=O` (stereo not drawn), for which the log fold change Tl+ flux is 0.0405.

With `COC1=CC(=O)C[C@@H](C)[C@]12Oc1c(Cl)c(OC)cc(OC)c1C2=O`, the log fold change Tl+ flux was -0.0442.

In the case of `Cc1cn([C@H]2C[C@H](N=[N+]=[N-])[C@@H](CO)O2)c(=O)[nH]c1=O`, the log fold change Tl+ flux is -0.0157.

Take `CN(CCOc1ccc(CC2SC(=O)NC2=O)cc1)c1ccccn1` (stereo not drawn): the log fold change Tl+ flux was 0.0457 and 0.0237.

Consider `COc1ccc(OC)c(C(O)CNC(=O)CN)c1` (stereo not drawn), for which the log fold change Tl+ flux is -0.0312.

As to `OC(CCN1CCCC1)(c1ccccc1)C1CCCCC1` (stereo not drawn), the log fold change Tl+ flux was 0.00132.

Regarding `NC(=O)N1c2ccccc2CC(=O)c2ccccc21`, the log fold change Tl+ flux is -0.0757.

As for `CCCNCC(O)COc1ccccc1C(=O)CCc1ccccc1` (stereo not drawn), the log fold change Tl+ flux is 0.00823.

With `C/C=C/C(=O)N(CC)c1ccccc1C`, the log fold change Tl+ flux is -0.0159.

Regarding `CCCCCCNC(=O)n1cc(F)c(=O)[nH]c1=O`, the log fold change Tl+ flux is -0.0237.

For `NC(=O)c1cnccn1`, the log fold change Tl+ flux was -0.0218.

In the case of `CN(C)CCc1c[nH]c2ccc(C[C@H]3COC(=O)N3)cc12`, the log fold change Tl+ flux was -0.02.

Regarding `COc1ccccc1OCC(O)COC(N)=O` (stereo not drawn), the log fold change Tl+ flux is 0.00553.

For the molecule `COC(=O)Nc1nc2ccc(C(=O)c3ccccc3)cc2[nH]1`, the log fold change Tl+ flux is -0.00107.

Consider `CCn1cc(C(=O)O)c(=O)c2cc(F)c(N3CCN(C)CC3)cc21`, for which the log fold change Tl+ flux is -0.0565.

Take `Cn1cnc([N+](=O)[O-])c1Sc1ncnc2nc[nH]c12`: the log fold change Tl+ flux is -0.0406.

For `c1ccc2[nH]c(-c3cscn3)nc2c1`, the log fold change Tl+ flux was 0.0284.

Consider `Cc1onc(-c2c(Cl)cccc2Cl)c1C(=O)N[C@@H]1C(=O)N2[C@@H]1SC(C)(C)[C@@H]2C(=O)O`, for which the log fold change Tl+ flux is -0.0255.

With `Clc1ccc2c(c1)C(N1CCNCC1)=Nc1ccccc1O2`, the log fold change Tl+ flux was 0.021.

`CO[C@@]1(NC(=O)Cc2cccs2)C(=O)N2C(C(=O)O)=C(COC(N)=O)CS[C@@H]21`: the log fold change Tl+ flux was 0.0592.

With `CCc1cccc2c3c([nH]c12)C(CC)(CC(=O)O)OCC3` (stereo not drawn), the log fold change Tl+ flux was 0.0181.

With `CC(C)(C)NCC(O)COc1cccc2c1C[C@H](O)[C@H](O)C2` (stereo partly drawn), the log fold change Tl+ flux was -0.00576.

For `O=S(=O)(O)CCS`, the log fold change Tl+ flux was 0.029.

Regarding `O=c1[nH]cc(F)c(=O)[nH]1`, the log fold change Tl+ flux was -0.0492.

For a further assay, the system named is R275C/beta1. The description is as above. Conditions: U2OS BacMam BK variants, at 30 µM.
Take `OCCN1CCN(CCCN2c3ccccc3Sc3ccc(C(F)(F)F)cc32)CC1`: the log fold change Tl+ flux was 0.409 (active).

`NS(=O)(=O)c1cc2c(cc1Cl)NC=NS2(=O)=O`: the log fold change Tl+ flux is 0.0235.

With `O=C1C(CCS(=O)c2ccccc2)C(=O)N(c2ccccc2)N1c1ccccc1` (stereo not drawn), the log fold change Tl+ flux is 0.0129.

As for `Cc1ccc(-c2cc(C(F)(F)F)nn2-c2ccc(S(N)(=O)=O)cc2)cc1`, the log fold change Tl+ flux is 0.012.

Take `CN[C@H]1CC[C@@H](c2ccc(Cl)c(Cl)c2)c2ccccc21`: the log fold change Tl+ flux is 0.549 (active) and 0.546 (active).

For `Cc1ccccc1C(OCCN(C)C)c1ccccc1` (stereo not drawn), the log fold change Tl+ flux is 0.0357 and 0.0895.

`CCc1nc(N)nc(N)c1-c1ccc(Cl)cc1`: the log fold change Tl+ flux is -0.00379.

Take `COc1cc2nc(N(C)CCCNC(=O)C3CCCO3)nc(N)c2cc1OC` (stereo not drawn): the log fold change Tl+ flux was 0.0106.

As to `CN(C)CCOC(c1ccc(Cl)cc1)c1ccccn1` (stereo not drawn), the log fold change Tl+ flux was -0.0266.

In the case of `N[C@@H](C(=O)N[C@@H]1C(=O)N2C(C(=O)O)=C(Cl)CS[C@H]12)c1ccccc1`, the log fold change Tl+ flux is 0.0103.

Turning to `Nc1ncn([C@@H]2O[C@H](CO)[C@@H](O)[C@H]2O)c(=O)n1`, the log fold change Tl+ flux is 0.00104.

As to `NCc1ccc(S(N)(=O)=O)cc1`, the log fold change Tl+ flux was -0.0404.

With `Cc1ncc([N+](=O)[O-])n1CC(C)O` (stereo not drawn), the log fold change Tl+ flux is 0.00616.

Turning to `Cc1ccc(C)c(OCCCC(C)(C)C(=O)O)c1`, the log fold change Tl+ flux was 0.0657.

Take `CN1CCCC(n2nc(Cc3ccc(Cl)cc3)c3ccccc3c2=O)CC1` (stereo not drawn): the log fold change Tl+ flux was 0.101 (active).

For `NS(=O)(=O)c1cc2c(cc1C(F)(F)F)NC(Cc1ccccc1)NS2(=O)=O` (stereo not drawn), the log fold change Tl+ flux is 0.0248.

For the molecule `COC1=CC(=O)C[C@@H](C)[C@]12Oc1c(Cl)c(OC)cc(OC)c1C2=O`, the log fold change Tl+ flux was 0.0145.

For `Cc1cn([C@H]2C[C@H](N=[N+]=[N-])[C@@H](CO)O2)c(=O)[nH]c1=O`, the log fold change Tl+ flux is -0.0324.

For `CN(CCOc1ccc(CC2SC(=O)NC2=O)cc1)c1ccccn1` (stereo not drawn), the log fold change Tl+ flux is 0.113 (active) and 0.178 (active).

Regarding `COc1ccc(OC)c(C(O)CNC(=O)CN)c1` (stereo not drawn), the log fold change Tl+ flux was -0.0304.

For `OC(CCN1CCCC1)(c1ccccc1)C1CCCCC1` (stereo not drawn), the log fold change Tl+ flux was 0.0416.

Take `NC(=O)N1c2ccccc2CC(=O)c2ccccc21`: the log fold change Tl+ flux was 0.0898 (active).

For `CCCNCC(O)COc1ccccc1C(=O)CCc1ccccc1` (stereo not drawn), the log fold change Tl+ flux was 0.184 (active).

Regarding `C/C=C/C(=O)N(CC)c1ccccc1C`, the log fold change Tl+ flux is -0.0206.

As to `CCCCCCNC(=O)n1cc(F)c(=O)[nH]c1=O`, the log fold change Tl+ flux was 0.00244.

As to `NC(=O)c1cnccn1`, the log fold change Tl+ flux was 0.0553.

On to `CN(C)CCc1c[nH]c2ccc(C[C@H]3COC(=O)N3)cc12`, for which the log fold change Tl+ flux is 0.0275.

Consider `COc1ccccc1OCC(O)COC(N)=O` (stereo not drawn), for which the log fold change Tl+ flux was -0.013.

For the molecule `COC(=O)Nc1nc2ccc(C(=O)c3ccccc3)cc2[nH]1`, the log fold change Tl+ flux was 0.00663.

As to `CCn1cc(C(=O)O)c(=O)c2cc(F)c(N3CCN(C)CC3)cc21`, the log fold change Tl+ flux was 0.0145.

In the case of `Cn1cnc([N+](=O)[O-])c1Sc1ncnc2nc[nH]c12`, the log fold change Tl+ flux was 0.0023.

With `c1ccc2[nH]c(-c3cscn3)nc2c1`, the log fold change Tl+ flux is -0.0377.

In the case of `Cc1onc(-c2c(Cl)cccc2Cl)c1C(=O)N[C@@H]1C(=O)N2[C@@H]1SC(C)(C)[C@@H]2C(=O)O`, the log fold change Tl+ flux was 4.8e-05.

With `Clc1ccc2c(c1)C(N1CCNCC1)=Nc1ccccc1O2`, the log fold change Tl+ flux is 0.123 (active).

On to `CO[C@@]1(NC(=O)Cc2cccs2)C(=O)N2C(C(=O)O)=C(COC(N)=O)CS[C@@H]21`, for which the log fold change Tl+ flux is 0.00671.

Turning to `CCc1cccc2c3c([nH]c12)C(CC)(CC(=O)O)OCC3` (stereo not drawn), the log fold change Tl+ flux was 0.127 (active).

In the case of `CC(C)(C)NCC(O)COc1cccc2c1C[C@H](O)[C@H](O)C2` (stereo partly drawn), the log fold change Tl+ flux was -0.0239.

On to `O=S(=O)(O)CCS`, for which the log fold change Tl+ flux was -0.0746.

Turning to `O=c1[nH]cc(F)c(=O)[nH]1`, the log fold change Tl+ flux was 0.0262.
